The test system of assay [1] is Vero E6 infected with SARS-CoV-2. Briefly: morphology score (similarity to uninfected cells); higher = more like uninfected cells. The conditions noted are these: 24 h.
For assay [2] the test system is unchanged. Nature of the assay: SARS-CoV-2 infection rate relative to infected DMSO; higher = more infection, active = 60 or less. The conditions noted are these: 24 h.

In turn, `CCOc1ccc(C(=O)OCCN(CC)CC)cc1` [parethoxycaine] (10 µM) came in with a morphology score in assay [1] of 0.157. Besides, the SARS-CoV-2 infection rate in assay [2] is 108% (inactive).
On the same counts, the results for `CN(Cc1cc(Br)cc(Br)c1N)C1CCCCC1` [bromhexine] (10 µM) are -0.0228 and 102% (inactive).
For the molecule `CC1CS(=O)(=O)CCN1/N=C/c1ccc([N+](=O)[O-])o1` (stereo unspecified) [nifurtimox] (10 µM), the morphology score in assay [1] is 0.0407. For the same molecule, in assay [2], the SARS-CoV-2 infection rate was 102% (inactive).
The matching figures for `CC1(c2ccccc2)OC(C(=O)O)=CC1=O` (stereo unspecified) [acifran] (10 µM): 0.119 and 102% (inactive).
The matching figures for `COc1cc2ncnc(Nc3cccc(Cl)c3F)c2cc1OC(=O)N1CCN(C)C[C@H]1C` (10 µM): -0.178 and 114% (inactive).
`O=NN(CCCl)C(=O)NC1CCCCC1` [lomustine] (10 µM) yielded a morphology score in assay [1] of -0.0183. For the same molecule, in assay [2], the SARS-CoV-2 infection rate was 108% (inactive).
On the same counts, the results for `Nc1cc(C(F)(F)F)c(-c2nc(N3CCOCC3)nc(N3CCOCC3)n2)cn1` (10 µM) are 0.0308 and 114% (inactive).
The matching figures for `N#C/C(=C\c1cn(-c2ccccc2)c2ccccc12)C(=O)O` (10 µM): -0.0582 and 99.5% (inactive).
On the same counts, the results for `O=C(OC(C(F)(F)F)C(F)(F)F)N1CCC(C(O)(c2ccc3c(c2)OCO3)c2ccc3c(c2)OCO3)CC1` (10 µM) are 0.159 and 93.5% (inactive).
The molecule `CC(C)=CCC/C(C)=C/CC/C(C)=C/CC[C@]1(C)CCc2cc(O)cc(C)c2O1` [delta-tocotrienol] (10 µM) yielded a morphology score in assay [1] of 0.0442. In assay [2], the SARS-CoV-2 infection rate is 104% (inactive).
Turning to `COC(=O)c1ccc2c(c1)NC(=O)/C2=C(\Nc1ccc(N(C)C(=O)CN2CCN(C)CC2)cc1)c1ccccc1` [nintedanib] (10 µM), the morphology score in assay [1] is -0.0524. In assay [2], the SARS-CoV-2 infection rate was 108% (inactive).
On the same counts, the results for `C=C[C@]1(C)C[C@@H](OC(=O)CSC(C)(C)CNC(=O)[C@H](N)C(C)C)[C@]2(C)[C@H](C)CC[C@]3(CCC(=O)[C@H]32)[C@@H](C)[C@@H]1O` [valnemulin] (10 µM) are 0.0538 and 116% (inactive).
The molecule `Cl/C=C\C[N+]12CN3CN(CN(C3)C1)C2` [1-((Z)-3-chloroallyl)-1,3,5,7-tetraazaadamantan-1-ium] (10 µM) returned a morphology score in assay [1] of 0.0348. In assay [2], the SARS-CoV-2 infection rate is 99% (inactive).
On the same counts, the results for `CCN(CC)C(=O)c1ccc(C2=CC3(CCNCC3)Oc3cccc(O)c32)cc1` (10 µM) are 0.006 and 122% (inactive).
In assay [1], `O=C(C[S+]([O-])C(c1ccccc1)c1ccccc1)NO` (stereo unspecified) [adrafinil] (10 µM) had a morphology score of 0.2. Further, in assay [2], the SARS-CoV-2 infection rate is 100% (inactive).
On the same counts, the results for `CC(=O)[O-].CC(=O)[O-].N.NC1CCCCC1.[Cl-].[Cl-].[Pt+4]` [satraplatin] (0.833333 µM) are 0.00101 and 104% (inactive).
On the same counts, the results for `CC1=NN=C(c2ccc(N)cc2)c2cc3c(cc2C1)OCO3` (10 µM) are -0.0987 and 112% (inactive).
The matching figures for `O=C(Cc1ccccc1)Nc1nc2ccc(Cl)cc2c2nc(-c3ccco3)nn12` (10 µM): -0.00361 and 110% (inactive).
In the case of `CCn1c2ccccc2c2cc(Nc3ccnc(NCCCN4CCOCC4)n3)ccc21` (0.833333 µM), the morphology score in assay [1] was determined as 0.235. The SARS-CoV-2 infection rate in assay [2] was 93% (inactive).
The matching figures for `Fc1cc(-c2cccc3ncc(-c4cnn(C5CCNCC5)c4)nc23)cc(F)c1CN1CCOCC1` (0.833333 µM): 0.0457 and 116% (inactive).
Molecule `Nc1nc(=O)n([C@H]2C[C@H](O)[C@@H](CO)O2)cc1F` [fdcyd] (10 µM) gave a morphology score in assay [1] of -0.201. Further, the SARS-CoV-2 infection rate in assay [2] was 97.5% (inactive).
Consider `CC1(C)OC(=O)NC1=O` [dimethadione] (10 µM), for which the morphology score in assay [1] was -0.0571. The SARS-CoV-2 infection rate in assay [2] was 102% (inactive).
In assay [1], `Fc1ccc2nc(CCC#Cc3ccccn3)cn2c1` [dipraglurant] (10 µM) had a morphology score of 0.0385. Further, the SARS-CoV-2 infection rate in assay [2] is 103% (inactive).
The matching figures for `C[C@H](N)Cn1ccc2cc(F)c(Cl)cc21` (10 µM): 0.45 and 90.5% (inactive).
On the same counts, the results for `COc1ccccc1OCC(O)CN1CCN(CC(=O)Nc2c(C)cccc2C)CC1` (stereo unspecified) [ranolazine] (10 µM) are 0.0908 and 101% (inactive).
On the same counts, the results for `COCCOCCOc1ccc(C2=N[C@@](C)(C(=O)O)CS2)c(O)c1` (10 µM) are 0.128 and 102% (inactive).
In assay [1], `c1ccc(-c2n[nH]c3c2oc2ccccc23)cc1` (10 µM) showed a morphology score of 0.0627. Moreover, the SARS-CoV-2 infection rate in assay [2] is 98.5% (inactive).
`CO[C@@]1(NC(=O)Cc2cccs2)C(=O)N2C(C(=O)O)=C(COC(N)=O)CS[C@@H]21` [cefoxitin] (10 µM) yielded a morphology score in assay [1] of 0.228. For the same molecule, the SARS-CoV-2 infection rate in assay [2] is 100% (inactive).
The molecule `Nc1ncnc2c1c(-c1cccc(OCc3ccccc3)c1)cn2C1CC(CN2CCCC2)C1` (stereo in doubt) (0.833333 µM) registered a morphology score in assay [1] of 0.0762. In assay [2], the SARS-CoV-2 infection rate is 92% (inactive).
The matching figures for `CCCCCCCCCCCCOS(=O)(=O)O` [dodecyl-sulfate] (10 µM): 0.0848 and 103% (inactive).
On the same counts, the results for `COc1cc(Br)c(S(=O)(=O)Nc2ccc(C(F)(F)F)c(O[C@@H]3CCN(C)C3)c2)cc1OC` (10 µM) are 0.024 and 104% (inactive).
The matching figures for `N#Cc1cccc(C(=O)Nc2cc(-c3ccccc3)nn2-c2ccccc2)c1` (10 µM): -0.166 and 104% (inactive).
With `CSc1ccc2c(c1)[C@H](N1CCN(C)CC1)Cc1ccccc1S2` (racemic) [metitepine] (0.833333 µM), the morphology score in assay [1] was -0.0536. In addition, the SARS-CoV-2 infection rate in assay [2] was 112% (inactive).

The values are drawn from the supplement of paper PMC13380429.
